# According to PubChem BioAssay (EPA / NIEHS):
# Results filed as inconclusive are left out. Calls of active or inactive are those of the source. The calls were made as follows: active = hit-call score of the fitted dose curve at least 0.9, where 1 is the maximum; inconclusive = response in the unintended direction; inactive = score below 0.9.
# Target: human Mitogen-Activated Protein Kinase 1 (MAPK 1), MAPK1 (gene 5594) (UniProt P28482)
# Experiment: NVS_ENZ_hMAPK1: NovaScreen (NVS) Enzymatic Assay for human Mitogen-Activated Protein Kinase 1 (MAPK 1) (AID 2283175)
# Procedure: NVS_ENZ_hMAPK1 is a biochemical, single-readout assay that uses extracted gene-proteins in a cell-free assay. Measurements were taken 1 hour after chemical dosing in a 384-well plate.NVS_ENZ_hMAPK1 is one of one assay component(s) measured or calculated from the NVS_ENZ_hMAPK1 assay. It is designed to make measurements of enzyme activity, a form of enzyme reporter, as detected with fluorescence intensity signals by Fluorescence and electrophoretic mobility shift technology.Data from the assay component NVS_ENZ_hMAPK1 was analyzed into 1 assay endpoint. This assay endpoint, NVS_ENZ_hMAPK1, was analyzed in the positive analysis fitting direction relative to DMSO as the negative control and baseline of activity. Using a type of enzyme reporter, loss-of-signal activity can be used to understand changes in the enzymatic activity as they relate to the gene MAPK1. Furthermore, this assay endpoint can be referred to as a primary readout, because this assay has produced multiple assay endpoints where this one serves a enzymatic activity function. To generalize the intended target to other relatable targets, this assay endpoint is annotated to the kinase intended target family, where the subfamily is serine/threonine kinase.
# Binding assays used specific radioligands (tritiated, iodinated) with non-radioactive competitive displacement ligands in agonist or antagonist protocols (as indicated) and various reference compounds and inhibitors to titrate specific binding to receptors and transporters. Most enzyme assays (CYPs, kinases, phosphatases, proteases, HDACs) used recombinant protein and specific substrates (fluorescence mostly, some colorimetric and radioactive) and inhibitors, followed by a biochemical separation of substrate and product. All assays for the biochemical HTS were initially run in duplicate at a single concentration (10 uM for CYP450 assays and 25 uM for all others). […]
# Sequence of human Mitogen-Activated Protein Kinase 1 (MAPK 1), MAPK1 (gene 5594) (P28482 whole entry, looked up): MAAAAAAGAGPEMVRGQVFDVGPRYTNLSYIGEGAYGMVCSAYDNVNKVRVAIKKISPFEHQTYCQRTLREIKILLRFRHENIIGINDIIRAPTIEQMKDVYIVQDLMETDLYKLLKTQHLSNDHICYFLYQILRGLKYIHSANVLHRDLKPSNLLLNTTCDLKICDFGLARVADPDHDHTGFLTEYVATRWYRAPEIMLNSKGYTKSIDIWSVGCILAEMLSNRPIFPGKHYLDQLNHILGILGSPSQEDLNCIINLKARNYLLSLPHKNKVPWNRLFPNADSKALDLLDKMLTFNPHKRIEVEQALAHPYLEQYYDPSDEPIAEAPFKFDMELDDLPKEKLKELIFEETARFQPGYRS
Compound,outcome,AC50
O=C(N[C@H]1CN2CCC1CC2)c1ccc2c(c1)OCCO2,inactive,
O=C(O)CC(O)(CC(=O)O)C(=O)O,inactive,
CCCCCCCCCCCCOS(=O)(=O)O,,37.3 µM (active)

# Target: Mitogen-activated protein kinase 3 (Homo sapiens) (UniProt P27361)
# Experiment: NVS_ENZ_hMAPK3: NovaScreen (NVS) Enzymatic Assay for human Mitogen-Activated Protein Kinase 3 (MAPK 3) (AID 2283177)
# Outline: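 Cell-free enzymatic assay with recombinant protein and specific substrate; fluorescence and electrophoretic mobility shift read-out 1 h after dosing. Primary screen duplicate at 25 uM; actives then run in concentration-response up to 50 uM, loss of signal versus DMSO.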
# Sequence of Mitogen-activated protein kinase 3 (Homo sapiens) (P27361 whole entry, looked up): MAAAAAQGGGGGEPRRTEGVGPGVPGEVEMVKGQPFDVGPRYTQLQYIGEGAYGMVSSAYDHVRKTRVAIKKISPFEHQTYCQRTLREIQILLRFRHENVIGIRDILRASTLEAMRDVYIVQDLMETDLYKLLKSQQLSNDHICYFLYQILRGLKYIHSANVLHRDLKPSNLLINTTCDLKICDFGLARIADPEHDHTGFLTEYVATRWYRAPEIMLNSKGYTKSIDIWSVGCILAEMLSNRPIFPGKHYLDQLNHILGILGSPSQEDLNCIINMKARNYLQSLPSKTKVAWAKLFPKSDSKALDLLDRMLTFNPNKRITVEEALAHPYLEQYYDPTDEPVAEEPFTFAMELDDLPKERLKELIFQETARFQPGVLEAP
Compound,outcome,AC50
O=C(N[C@H]1CN2CCC1CC2)c1ccc2c(c1)OCCO2,inactive,
CC(C)O.CC(C)O.OCCN(CCO)CCO.OCCN(CCO)CCO.[Ti],,0.00287 µM (active)
COc1nn(C(=O)NS(=O)(=O)c2ccccc2OC(F)(F)F)c(=O)n1C,inactive,
O=C1c2ccccc2C(=O)C1C(=O)C(c1ccccc1)c1ccc(Cl)cc1 (stereo not drawn),inactive,
N#Cc1cccnc1,inactive,
